Values joined by “and” are separate entries in the source; they are usually repeats but may differ in a detail not shown here. Equal values may be shown once. Inconclusive results are not listed. Where a structure was tested more than once in an assay, its records may differ in their call. Active and inactive are the calls of the source. Unless noted, calls come from the whole dose curve; as a rule, active = well fitted curve in the direction sought with a large enough effect in the repeat runs; inconclusive = weak or mixed curves; inactive = no such curve, though single readings can be large; an effect the other way counts as inactive or inconclusive.

Test [1] has as its target Progesterone receptor (Homo sapiens) (UniProt P06401). The test is described as follows: qHTS assay to identify small molecule agonists of the progesterone receptor (PR) signaling pathway (AID 1346784; calls by dose curve; note: nearly all actives have a fitted effect of over 30% in size). The essentials: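 The screen uses PR-UAS-bla HEK 293T cells in charcoal-stripped serum (2%). Compounds are applied for 16 hr at 37C after a 6 hr pre-incubation, and reporter activity is detected with a FRET beta-lactamase substrate after 2 hr at room temperature.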
(In general: qHTS replaces the single test concentration by a dilution series.)

For test [2] the target is unchanged. The test is described as follows: qHTS assay to identify small molecule antagonists of the progesterone receptor (PR) signaling pathway (AID 1346795; active = well fitted inhibition curve with a large enough effect in the signal ratio in the repeat runs, not every such curve was filed as active; the % refers to the signal ratio; note: potency is the fitted concentration of half-maximal effect). The essentials:
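After 6 hr plating at 37C in 2% stripped-serum medium, PR-UAS-bla HEK293T cells got compounds, then 1 nM R5020. Sixteen hours later, LiveBLAzer substrate was applied for 2 hr at room temperature and fluorescence was recorded.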

Test [3] is described as follows: qHTS assay to identify small molecule antagonists of the TGF-beta/Smad signaling pathway - cell viability counter screen (AID 1346824). Note: nearly all actives have a fitted effect of over 50% in size. The essentials:
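Cytotoxicity counter-screen run in the same wells as the beta-lactamase Smad reporter read: CellTiter-Glo luminescence after 30 min at room temperature. HEK 293T SBE-bla cells had 5 hr compound exposure at 37 C with TGF-beta1 (0.25 ng/mL stock).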

Test [4] in a line: qHTS assay to identify small molecule agonists of the TGF-beta/Smad signaling pathway - cell viability counter screen (AID 1346829). Note: top concentration of the series differs between compounds; nearly all actives have a fitted effect of over 45% in size. The essentials: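 CellTiter-Glo luminescence readout; SBE-bla HEK 293T cells, overnight plating, compound 5 hr at 37 C/5% CO2, then bla substrate 2 hr RT, then CellTiter-Glo 30 min RT.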
Test [5] is described as follows: qHTS assay to identify small molecule agonists of the TGF-beta/Smad signaling pathway (AID 1346859; active = well fitted activation curve with a large enough effect in the signal ratio in the repeat runs, not every such curve was filed as active; the % refers to the signal ratio; note: series mostly up to about 77 µM). The essentials: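 Dual-wavelength fluorescence (460/530 nm emission) quantified beta-lactamase expression under the Smad binding element in HEK 293T cells following 5 hr compound treatment at 37 C.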
Test [6] has as its target Thyrotropin-releasing hormone receptor (Homo sapiens) (UniProt P34981). The test is described as follows: qHTS assay to identify small molecule antagonists of the thyrotropin-releasing hormone receptor (TRHR) signaling pathway (AID 1346877; active = well fitted inhibition curve with a large enough effect in the repeat runs, not every such curve was filed as active; note: series mostly up to about 51 µM). The essentials: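 In this cell-based calcium flux format, HEK293 cells expressing TRHR received test compound for 5 min before the agonist TRH (1 nM final). Dye loading lasted 2 h at 37 °C.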

For test [7] the target is unchanged. The test is described as follows: qHTS assay to identify small molecule agonists of the thyrotropin-releasing hormone receptor (TRHR) signaling pathway (AID 1346891; calls by dose curve; note: series mostly up to about 58 µM). The essentials:
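Kinetic fluorescence (3 min, 1 s intervals) reported intracellular calcium after compound transfer onto TRHR-Hek293 cells pre-loaded with dye for 2 h at 37 °C.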

A short description of test [8]: Human pregnane X receptor (PXR) small molecule agonists, qHTS cell viability counter screen (AID 1346977). Note: nearly all actives have a fitted effect of over 50% in size. Note: potency is the fitted concentration of half-maximal effect. An outline of the steps: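 HepG2 cells stably carrying the PXR-Luc reporter are cultured with 5% charcoal-stripped FBS and treated with compounds for 24hr. CellTiter-Fluor is added at 23hr and fluorescence is read after 1hr.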
The nature of test [9]: Caspase-3/7 induction in HepG2 cells by small molecules, qHTS assay (AID 1346978). Note: nearly all actives have a fitted effect of over 15% in size. An outline of the steps:
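Caspase-3/7 induction was measured by Caspase-Glo 3/7 luminescence (30 min, room temperature) after a 17 hr compound exposure of wild-type HepG2 cells seeded at 2,000 per well and pre-incubated 5 hr.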

Test [10] is described as follows: Caspase-3/7 induction in CHO-K1 cells by small molecules, qHTS cell viability counter screen (AID 1346979). Note: nearly all actives have a fitted effect of over 35% in size. Note: potency is the fitted concentration of half-maximal effect. The essentials:
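Seeding: 1,500 CHO-K1 cells/well. Rest: 5hr, 37C. Treatment: compounds in DMSO, 16hr. Read: CellTiter-Fluor, 1hr, fluorescence.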

Test [11] in a line: Caspase-3/7 induction in CHO-K1 cells by small molecules, qHTS assay (AID 1346980). Note: nearly all actives have a fitted effect of over 15% in size. The essentials:
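Luminescent Caspase-Glo 3/7 read (30min, room temperature) quantified apoptosis induction. Cells were wild-type CHO-K1, treated with compound for 17hr at 37 C and 5% CO2.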

Test [12] is described as follows: Caspase-3/7 induction in HepG2 cells by small molecules, qHTS cell viability counter screen (AID 1346981). Note: nearly all actives have a fitted effect of over 30% in size. Note: potency is the fitted concentration of half-maximal effect. An outline of the steps: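 Counter screen for cytotoxicity: HepG2 exposed 16 hr to compounds, then CellTiter-Fluor viability signal (fluorescence, 1 hr reagent incubation).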
The target in test [13] is Nuclear receptor subfamily 1 group I member 2 (Homo sapiens) (UniProt O75469). The test is described as follows: Human pregnane X receptor (PXR) small molecule agonists, qHTS assay (AID 1346982). Note: nearly all actives have a fitted effect of over 35% in size. Note: potency is the fitted concentration of half-maximal effect. The essentials:
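Luminescence (ONE-Glo, 30 min RT) after 24 hr compound exposure of PXR-Luc HepG2 cells; cells rested 5 hr post-plating in 5% charcoal-stripped FBS medium.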

Test [14] has as its target Cytochrome P450 2D6 (Homo sapiens) (UniProt P10635). The test can be described thus: Cytochrome P450 Family 2 Subfamily D Member 6 (CYP2D6) small molecule antagonists: luciferase reporter qHTS assay (AID 1671196). Note: nearly all actives have a fitted effect of over 50% in size. Note: potency is the fitted concentration of half-maximal effect. The essentials: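 Inhibition of CYP2D6 was gauged by loss of luminescence, since light produced tracks the luciferin generated from a proluciferin substrate. A 10 min room-temperature preincubation preceded 1 h NADPH-supported turnover.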
(In a reporter assay the amount or activity of a reporter protein is the signal.)

For test [15], the target named is Cytochrome P450 2C19 (Homo sapiens) (UniProt P33261). The test can be described thus: Cytochrome P450 Family 2 Subfamily C Member 19 (CYP2C19) small molecule antagonists: luciferase reporter qHTS assay (AID 1671197). Note: nearly all actives have a fitted effect of over 65% in size. Note: potency is the fitted concentration of half-maximal effect. The essentials:
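Enzyme-substrate mix with proluciferin substrate (P450-Glo CYP2C19 system) preincubated with compounds 10 min at room temperature; NADPH regeneration solution added, 37C for 1 h; detection reagent stops reaction, luminescence read after 20 min. Ketoconazole positive control.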

Test [16] is described as follows: qHTS assay to identify small molecule antagonists of the progesterone receptor (PR) signaling pathway - cell viability counter screen (AID 1346798). Note: series mostly up to about 92 µM; nearly all actives have a fitted effect of over 50% in size. An outline of the steps:
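Viability was determined by ATP-based luminescence (CellTiter-Glo) in PR-UAS-bla HEK293T cells cultured in 2% charcoal-stripped serum and incubated 16 hr with compounds under R5020 stimulation.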

The nature of test [17]: qHTS assay to identify small molecule agonists of the progesterone receptor (PR) signaling pathway - cell viability counter screen (AID 1346799; calls by dose curve; note: nearly all actives have a fitted effect of over 45% in size). The essentials:
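Viability was scored by ATP luminescence (CellTiter-Glo, 30 min, room temperature) in the same wells used for the reporter readout, after 16 hr compound exposure of PR-UAS-bla HEK293T cells.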

In test [18] the target is Nuclear receptor subfamily 1 group I member 2 (Rattus norvegicus) (UniProt Q9R1A7). The test is described as follows: Rat pregnane X receptor (rPXR) activation by small molecules, qHTS assay (AID 1346983). Note: nearly all actives have a fitted effect of over 20% in size. As to conditions: rPXR luciferase reporter cells, One-Glo luminescence, 24 h; stronger effect = higher value. An outline of the steps: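 Luminescent readout (One-Glo luciferase, 30 min room temperature) followed 24 hr compound treatment at 37 C of rPXR cells plated 2,000 per well and preincubated 5hr; qHTS format with compounds delivered in DMSO.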

In test [19] the target is Nuclear receptor subfamily 1 group I member 2 (Homo sapiens) (UniProt O75469). The test is described as follows: CYP3A4 induction through human pregnane X receptor (PXR) by small molecules, qHTS assay (AID 1346984). Note: nearly all actives have a fitted effect of over 40% in size. An outline of the steps: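 DPX-2 reporter cells; 24h cpd, 37C; Luciferin-IPA 3uM final x3h; One-Glo 30 min RT; lumi read.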
Test [20] shares this target. The test is described as follows: Human pregnane X receptor (PXR) activation by small molecules, qHTS assay (AID 1346985). Note: nearly all actives have a fitted effect of over 40% in size. The essentials:
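DPX-2 cells (HepG2 co-transfected with a PXR response element and a CYP3A4-promoter luciferase construct) were seeded at 2,000 per well, rested 5 hr at 37C, then exposed to DMSO-dissolved compounds for 24 hr. Activation was read as luciferase luminescence.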
% is set by controls: 0 for no effect and ±100 for the full control effect.

Sequence of Cytochrome P450 2C19 (Homo sapiens) (P33261 whole entry, looked up): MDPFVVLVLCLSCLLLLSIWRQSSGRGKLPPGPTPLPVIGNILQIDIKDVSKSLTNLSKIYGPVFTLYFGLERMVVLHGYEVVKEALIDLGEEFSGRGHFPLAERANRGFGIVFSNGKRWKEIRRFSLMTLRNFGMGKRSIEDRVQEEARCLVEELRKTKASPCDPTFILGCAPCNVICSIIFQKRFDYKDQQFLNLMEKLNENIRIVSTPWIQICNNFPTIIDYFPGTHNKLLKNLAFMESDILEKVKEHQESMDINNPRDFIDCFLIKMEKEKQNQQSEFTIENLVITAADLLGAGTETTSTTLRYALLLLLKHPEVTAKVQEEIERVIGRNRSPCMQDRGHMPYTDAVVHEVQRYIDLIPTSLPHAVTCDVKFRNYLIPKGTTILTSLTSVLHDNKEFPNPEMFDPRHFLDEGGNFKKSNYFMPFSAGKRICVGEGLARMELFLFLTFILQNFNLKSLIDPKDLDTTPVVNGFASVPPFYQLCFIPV
Sequence of Thyrotropin-releasing hormone receptor (Homo sapiens) (P34981 whole entry, looked up): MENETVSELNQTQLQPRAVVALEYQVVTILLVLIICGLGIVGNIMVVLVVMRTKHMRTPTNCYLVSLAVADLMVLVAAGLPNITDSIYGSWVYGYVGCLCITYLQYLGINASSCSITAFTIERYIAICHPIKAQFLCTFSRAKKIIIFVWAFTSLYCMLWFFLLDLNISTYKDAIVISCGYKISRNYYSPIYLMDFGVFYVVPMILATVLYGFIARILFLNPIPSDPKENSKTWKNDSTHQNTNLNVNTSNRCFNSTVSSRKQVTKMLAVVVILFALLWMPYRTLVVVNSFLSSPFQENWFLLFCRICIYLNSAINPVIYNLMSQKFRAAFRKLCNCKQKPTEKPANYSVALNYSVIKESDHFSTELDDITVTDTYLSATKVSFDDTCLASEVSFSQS
Sequence of Nuclear receptor subfamily 1 group I member 2 (Homo sapiens) (O75469 whole entry, looked up): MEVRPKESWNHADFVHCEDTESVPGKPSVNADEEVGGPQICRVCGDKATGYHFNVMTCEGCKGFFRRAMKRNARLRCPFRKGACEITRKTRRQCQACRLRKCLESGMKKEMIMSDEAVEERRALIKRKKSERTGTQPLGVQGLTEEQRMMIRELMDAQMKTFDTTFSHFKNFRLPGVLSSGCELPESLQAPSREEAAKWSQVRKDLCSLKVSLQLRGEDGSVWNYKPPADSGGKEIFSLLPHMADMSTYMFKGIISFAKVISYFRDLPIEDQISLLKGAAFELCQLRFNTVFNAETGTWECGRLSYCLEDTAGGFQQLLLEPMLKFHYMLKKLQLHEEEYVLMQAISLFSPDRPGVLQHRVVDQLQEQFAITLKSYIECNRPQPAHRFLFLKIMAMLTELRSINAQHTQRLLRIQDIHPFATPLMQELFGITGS
Sequence of Cytochrome P450 2D6 (Homo sapiens) (P10635 whole entry, looked up): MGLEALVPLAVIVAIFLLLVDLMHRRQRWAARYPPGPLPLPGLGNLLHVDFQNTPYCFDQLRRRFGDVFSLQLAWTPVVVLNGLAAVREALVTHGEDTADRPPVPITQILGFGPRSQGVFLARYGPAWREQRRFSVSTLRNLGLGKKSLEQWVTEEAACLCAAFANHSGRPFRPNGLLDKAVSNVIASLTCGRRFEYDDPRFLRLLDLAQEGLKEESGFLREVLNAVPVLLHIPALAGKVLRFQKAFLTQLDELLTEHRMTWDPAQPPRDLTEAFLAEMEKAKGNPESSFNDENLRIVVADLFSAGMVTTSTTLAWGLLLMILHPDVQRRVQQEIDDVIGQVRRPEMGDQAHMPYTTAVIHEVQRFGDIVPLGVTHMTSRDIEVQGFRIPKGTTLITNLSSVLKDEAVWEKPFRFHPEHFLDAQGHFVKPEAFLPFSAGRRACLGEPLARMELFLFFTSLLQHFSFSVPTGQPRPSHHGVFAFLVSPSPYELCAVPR
Sequence of Progesterone receptor (Homo sapiens) (P06401 whole entry, looked up): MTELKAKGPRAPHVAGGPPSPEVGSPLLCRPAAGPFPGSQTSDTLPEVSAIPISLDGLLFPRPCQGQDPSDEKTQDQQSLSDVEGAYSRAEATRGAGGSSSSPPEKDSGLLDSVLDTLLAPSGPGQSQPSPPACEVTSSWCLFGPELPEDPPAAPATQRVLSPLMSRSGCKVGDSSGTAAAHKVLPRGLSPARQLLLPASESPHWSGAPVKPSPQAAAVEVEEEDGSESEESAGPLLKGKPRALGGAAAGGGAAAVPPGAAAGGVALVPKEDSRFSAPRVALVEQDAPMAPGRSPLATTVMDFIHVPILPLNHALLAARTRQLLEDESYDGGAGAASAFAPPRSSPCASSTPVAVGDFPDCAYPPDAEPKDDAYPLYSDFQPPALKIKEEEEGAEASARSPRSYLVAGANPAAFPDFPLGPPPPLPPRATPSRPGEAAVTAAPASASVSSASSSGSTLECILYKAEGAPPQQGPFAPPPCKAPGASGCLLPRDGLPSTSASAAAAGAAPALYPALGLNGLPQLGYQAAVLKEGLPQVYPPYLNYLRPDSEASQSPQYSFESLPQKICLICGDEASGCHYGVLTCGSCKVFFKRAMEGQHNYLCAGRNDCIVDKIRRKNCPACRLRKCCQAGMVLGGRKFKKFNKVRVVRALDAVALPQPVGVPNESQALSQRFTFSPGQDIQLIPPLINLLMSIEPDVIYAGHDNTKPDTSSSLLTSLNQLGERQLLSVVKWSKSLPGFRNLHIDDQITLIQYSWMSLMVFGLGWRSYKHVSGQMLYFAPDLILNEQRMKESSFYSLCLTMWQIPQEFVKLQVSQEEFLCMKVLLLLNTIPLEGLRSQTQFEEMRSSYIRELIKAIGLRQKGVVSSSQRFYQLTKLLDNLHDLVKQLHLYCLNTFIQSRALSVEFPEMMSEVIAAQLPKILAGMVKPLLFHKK
Sequence of Nuclear receptor subfamily 1 group I member 2 (Rattus norvegicus) (Q9R1A7 whole entry, looked up): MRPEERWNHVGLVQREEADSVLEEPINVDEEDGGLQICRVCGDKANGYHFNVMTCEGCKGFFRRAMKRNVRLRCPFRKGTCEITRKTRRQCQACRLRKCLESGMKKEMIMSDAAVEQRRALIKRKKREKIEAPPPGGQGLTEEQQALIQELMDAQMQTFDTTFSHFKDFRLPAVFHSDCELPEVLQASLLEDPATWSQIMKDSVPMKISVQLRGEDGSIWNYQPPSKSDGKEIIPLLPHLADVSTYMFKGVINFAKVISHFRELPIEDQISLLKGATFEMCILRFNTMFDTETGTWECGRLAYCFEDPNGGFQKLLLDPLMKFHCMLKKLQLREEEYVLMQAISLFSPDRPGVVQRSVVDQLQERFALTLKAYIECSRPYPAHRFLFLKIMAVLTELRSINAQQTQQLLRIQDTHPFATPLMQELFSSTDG

For the molecule `NC(=O)c1ncn([C@@H]2O[C@H](CO)[C@@H](O)[C@H]2O)n1`, the Potency result in test [1], in [2], in test [3], in test [4], in [5] and in [6] was “inactive” in each case. Further, the Potency result in test [8], in [9], in [10], in test [11], in test [12] and in test [14] was “inactive” throughout. Also, the Potency result in test [15] was “inactive”. The molecule was classed as inactive in test [7]. Also, the Potency in test [13] was 9.1 µM (active) and inactive.

Take `CCc1cccc(O)c1`: the Potency result in test [1], in test [2], in test [16], in test [17], in [3] and in [5] was “inactive” in each case. Besides, the Potency entry in [6], in [9], in [10], in test [11], in test [12] and in test [13] was “inactive” throughout. Further, the Potency entry in test [14] is “inactive”. The result in test [7] was inactive. Besides, in test [15], the Potency was 40.8 µM (active).

Regarding `O=C(NCC1CCCCN1)c1cc(OCC(F)(F)F)ccc1OCC(F)(F)F` (stereo not given), the Potency result in test [1], in [2], in test [16], in test [17], in [3] and in test [5] was “inactive” each time. The Potency result in [6], in test [9], in test [10], in test [11], in test [12] and in [15] was “inactive” throughout. Besides, in test [7], the call was inactive. Further, the Potency in test [8] was 60 µM (active).

`CC(COCC(C)OC(=O)c1ccccc1)OC(=O)c1ccccc1` (stereo not given): the Potency result in test [1], in [16], in [17], in test [3], in [5] and in [6] was “inactive” in each case. The Potency result in test [9], in [10], in test [11], in [12], in test [13] and in test [14] was “inactive” throughout. In addition, the outcome in test [7] was inactive. For the same molecule, the Potency in test [15] is 19.9 µM (active) and 11.2 µM (active).

With `C[Si](C)(C)N[Si](C)(C)C`, the Potency entry in [1], in test [2], in test [16], in test [17], in [3] and in test [5] was “inactive” throughout. Besides, the Potency entry in [8], in [9], in test [10], in test [11], in test [12] and in test [14] was “inactive” each time. The Potency result in test [15] is “inactive”. In addition, the Potency in test [13] was 60.6 µM (active) and inactive.

As for `O=c1c(O)c(-c2ccc(O)c(O)c2)oc2cc(O)cc(O)c12`, the Potency entry in [1], in test [16], in test [17], in [3], in test [5] and in test [6] was “inactive” in each case. In addition, the Potency entry in test [9], in test [11], in test [19] and in test [15] was “inactive” throughout. Further, the Potency in test [2] was 15.4 µM (active) and 16.8 µM (active); in test [10], 54.5 µM (active); in [12], 48.6 µM (active) and 54.5 µM (active); in test [13] it was 48.6 µM (active) and 69.1 µM (active); in test [14], 63.4 µM (active) and inactive. Further, the outcome in [7] and in [20] was inactive. The max activation in test [18] is -3.01% (inactive).

These data come from PubChem BioAssay (Tox21).
